Assay [1] concerns the target Glucocorticoid receptor (Homo sapiens) (UniProt P04150). Nature of the assay: GR-GFP Redistribution (AID 450;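 active = compounds whose dose series gives a full or clear partial fitted curve of increased nuclear translocation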; note: potency is the fitted concentration of half-maximal effect). Conditions: U2OS GR-GFP nuclear translocation, laser cytometry, 2 h.
Assay [2] has the same target. As to the kind of experiment: GR-EFC Redistribution (AID 451; calls by dose curve; note: potency is the fitted concentration of half-maximal effect). The conditions noted are these: CHO-K1 GR-EFC translocation, beta-gal luminescence, 2 h. In short, it runs like this:
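CHO-K1 cells stably expressing nuclear-localized β-gal enzyme acceptor and GR fused C-terminally to the enzyme donor fragment; ligand-driven nuclear translocation restores β-gal by complementation. Compounds titrated up to 46 uM final, 2 h at 37 °C; luminescence read.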

Assay [3] has as its target Mitogen-activated protein kinase 10 (Mus musculus) (UniProt Q61831). Nature of the assay: JNK3 AlphaScreen Assay (AID 530; active = well fitted curve in either direction with a large enough effect, not every such curve was filed as active;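 note: kinase came from lysate of stimulated human HepG2 cells; % is set by controls: 0 for no effect and ±100 for the full control effect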). Conditions: JNK3 lysate, c-Jun phosphorylation; series mostly up to 57.1 µM. An outline of the steps: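 Biotinylated GST-cJun(1-79) served as substrate for JNK3 in HepG2 lysates stimulated with IL-1beta and TNF-alpha. ATP was 10 uM final, pH 7.6. Ser73 phosphorylation was quantified by AlphaScreen (680 nm excitation).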
On the technique in general: Bead proximity is the source of the signal in Alpha formats.

Assay [4] has as its target 3',5'-cyclic-AMP phosphodiesterase 4B (Homo sapiens) (UniProt Q07343). Nature of the assay: qHTS Assay for Inhibitors of PDE-IV (AID 607; active = well fitted activation curve with a large enough effect in the main read-out, with a control signal flat, not every such curve was filed as active; note: % of control where 0% means no effect). Conditions: HEK293 ACTOne CNG channel cells, membrane potential fluorescence; series mostly up to 22.9 µM. In short, it runs like this:
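HEK293 ACTOne cells with CNG channel (1000/well), endogenous PDE4; membrane potential dye, compounds up to 22.9 uM final. Fluorescence Ex 535/Em 590; RO 20-1724 (100 uM final) as reference.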

A short description of assay [5]: qHTS Assay for Lipid Storage Modulators (AID 1519; calls by dose curve; note: potency is the fitted concentration of half-maximal effect; for activity change, negative = inhibition: % is set by controls: 0 for no effect and ±100 for the full control effect). Conditions: Drosophila S3 cells, BODIPY lipid droplet/cell ratio, laser cytometry, cells loaded with oleic acid; for activity change, negative = inhibition: at 57.5 µM (top of the series). In short, it runs like this: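 Cells seeded at 5,000 per well were treated with compounds over a concentration series and loaded with oleic acid (400 uM, as added). Lipid droplet fluorescence (488 nm excitation, 500-530 nm channel) was read by laser-scanning cytometry and normalized to 20 uM Triacsin C.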
On the technique in general: qHTS replaces the single test concentration by a dilution series.

The target of assay [6] is DNA dC->dU-editing enzyme APOBEC-3G (Homo sapiens) (UniProt Q9HC16). Nature of the assay: qHTS for inhibitors of Vif-A3G interactions: Validation (AID 588379). Note: 0% is about no effect. Conditions: Vif-A3G protein interaction assay; series mostly up to 46.1 µM. An outline of the steps:
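Yellow fluorescence (Ex 488, Em 500-530) of Vif-coexpressing HeLa A3G-eYFP cells, scanned by Acumen cytometer, reports blocked A3G degradation. Cells plated at 700/well overnight at 37 deg C before compound addition, then a further overnight compound incubation at 37 deg C.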

Assay [7] has as its system Zika virus NS2B-NS3 protease. As to the kind of experiment: Primary screen GU AMC qHTS for Zika virus inhibitors (AID 1347154).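 Note: 0% = no-inhibitor control and -100% = no-enzyme control; nearly all actives have a fitted effect of over 70% in size.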 Conditions: Zika NS2B-NS3 unlinked protease, AMC fluorogenic substrate; series mostly up to 54.1 µM. An outline of the steps:
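Unlinked Zika NS2B hydrophilic domain/NS3 protease domain noncovalent complex (25 nM final) in 10 mM Tris-HCl pH 8.0, 0.01% Tween 20, with AMC peptide substrate. Fluorescence (ex 340, em 450 nm) change over 15 min, room temperature; percent inhibition fitted to 4-parameter Hill equation.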

A short description of assay [8]: Primary qHTS for small molecule stabilizers of the endoplasmic reticulum resident proteome: Secreted ER Calcium Modulated Protein (SERCaMP) assay (AID 1508630). Note: % is set by controls: 0 for no effect and ±100 for the full control effect. Conditions: SH-SY5Y GLuc-SERCaMP (Gaussia luciferase released on ER calcium loss) secretion, thapsigargin, luminescence; series mostly up to 38.4 µM. An outline of the steps:
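The SH-SY5Y reporter protocol was run at 3 concentrations up to 38.3 uM (primary) or 11 concentrations (follow-up): 16 h compound, 100 nM thapsigargin for 4 h, then extracellular luciferase luminescence.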

Assay [9] concerns the target Cytochrome P450 1A2 (Homo sapiens) (UniProt P05177). As to the kind of experiment: p450-cyp1a2 (AID 410; calls by dose curve; note: potency is the fitted concentration of half-maximal effect;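 for activity change, negative = inhibition: -100% = full effect of reference inhibitor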). The conditions noted are these: recombinant CYP1A2, luciferin-ME demethylation, luminescence; series mostly up to 57 µM. In short, it runs like this:
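Read-out is luminescence from luciferin produced by CYP1A2 demethylation of Luciferin-ME (100uM, at Km). Detection reagent stopped the 60 min NADPH-dependent reaction; signals were normalized to 57 uM furafylline.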

Assay [10] concerns the target Cytochrome P450 2D6 (Homo sapiens) (UniProt P10635). As to the kind of experiment: qHTS Assay for Inhibitors and Substrates of Cytochrome P450 2D6 (AID 891). Note: potency is the fitted concentration of half-maximal effect; nearly all actives have a fitted effect of over 60% in size. The conditions noted are these: recombinant CYP2D6, luciferin-ME EGE luminescence; series mostly up to 57.1 µM. An outline of the steps:
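Luminescent read-out of luciferin formed by 5 nM human CYP2D6 demethylating 30 uM Luciferin-ME EGE (Km level) over 60 min at room temperature after NADPH regeneration addition. Data normalized to full inhibition by 1.43 uM quinidine.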

Assay [11] concerns the target Ubiquitin carboxyl-terminal hydrolase 1 (Homo sapiens) (UniProt O94782). Nature of the assay: Inhibitors of USP1/UAF1: Pilot qHTS (AID 504865).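 Note: rhodamine fluorescence freed from ubiquitin-rhodamine substrate followed over time; top concentration of the series differs between compounds; % is set by controls: 0 for no effect and ±100 for the full control effect; nearly all actives have a fitted effect of over 35% in size.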 Conditions: purified USP1/UAF1, Ub-rhodamine cleavage fluorescence; series mostly up to 114 µM. An outline of the steps: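 Enzyme-free wells gave the negative control, while test wells held 1nM USP1/UAF1 preincubated with compound for 15 min at room temperature. Ub-Rho at 150nM final started the reaction, and fluorescence at 480/540 nm was recorded kinetically.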

The target of assay [12] is Cytochrome P450 3A4 (Homo sapiens) (UniProt P08684). Nature of the assay: qHTS Assay for Activators of Cytochrome P450 3A4 (AID 885). Note: nearly all actives have a fitted effect of over 65% in size. Conditions: recombinant CYP3A4, Luciferin-PPXE luminescence, 60 min; series mostly up to 57.1 µM. In short, it runs like this: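 Human CYP3A4 dealkylates Luciferin-PPXE to luciferin, which luciferase detection converts to light. Substrate was at its KM (25uM), buffer 200mM KPO4, reaction 60 min at RT.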

Assay [13] concerns the target Pyruvate kinase (Leishmania mexicana) (UniProt Q27686). Nature of the assay: qHTS Validation Assay for Inhibitors of Leishmania Mexicana Pyruvate Kinase (AID 945).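 Note: 0% = DMSO only neutral control wells.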 The conditions noted are these: purified L. mexicana pyruvate kinase, enzyme activity, E451W mutant enzyme; series mostly up to 57.5 µM. An outline of the steps:
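Read-out: luminescence from PKLight stop/detection reagent, data normalized to DMSO. Reaction: 0.2 nM E451W LmPYK, 0.5 mM PEP, 0.1 mM ADP, pH 7.2, 1 h room temperature.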

Assay [14] concerns the target Pyruvate kinase PKM (Homo sapiens) (UniProt P14618). As to the kind of experiment: qHTS Assay for Activators of Human Muscle Pyruvate Kinase (AID 954; active = well fitted curve in the direction sought with a large enough effect, not every such curve was filed as active;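 note: 0% = uninhibited enzyme and -100% = no enzyme or full thiadiazolimine inhibition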). The conditions noted are these: purified human muscle pyruvate kinase, luciferase-coupled luminescence, 1 h; series mostly up to 57.5 µM. An outline of the steps: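 Compound pinned into substrate mix (0.5 mM PEP, 0.1 mM ADP), then 0.1 nM PKM2 added; 1 h, RT. Stop/detection luciferase reagent added, luminescence read. Normalized to no-inhibition and no-enzyme or reference-inhibitor controls.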

Assay [15] deals with alpha-glucosidase (Oryza sativa, rice) (UniProt Q653V4). Nature of the assay: Counterscreen for Glucocerebrosidase Inhibitors: qHTS Assay for Rice alpha-Glucosidase at pH 5.0 (AID 997).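 Note: 0% = full activity with enzyme and -100% = basal without enzyme.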 Conditions: rice alpha-glucosidase enzyme activity; series mostly up to 76.9 µM. In short, it runs like this:
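Endpoint fluorogenic assay at pH 5.0: compounds (0.7 nM to 77 uM) titrated against 4 nM rice enzyme and 400 uM 4-MU-alpha-glucoside for 20 min at room temperature; NaOH/glycine stop, read ex 365/em 440 nm, Hill-fitted AC50.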

Where [16] appears, read: measured here: cell count channel max response.
Setting [17] is: measured here: lipid channel max response.

“And” between values parts separate entries of the source, which are not always exact repeats. Equal values may be shown once. Records with an inconclusive call do not appear. The source made the active and inactive calls. Unless noted, calls come from the whole dose curve; as a rule, active = well fitted curve in the direction sought with a large enough effect; inconclusive = small, poorly fitted or top-dose-only effect, or another doubt; inactive = no such curve, though single readings can be large; an effect the other way counts as inactive or inconclusive.

Glucocorticoid receptor (Homo sapiens), sequence (P04150 whole entry, looked up): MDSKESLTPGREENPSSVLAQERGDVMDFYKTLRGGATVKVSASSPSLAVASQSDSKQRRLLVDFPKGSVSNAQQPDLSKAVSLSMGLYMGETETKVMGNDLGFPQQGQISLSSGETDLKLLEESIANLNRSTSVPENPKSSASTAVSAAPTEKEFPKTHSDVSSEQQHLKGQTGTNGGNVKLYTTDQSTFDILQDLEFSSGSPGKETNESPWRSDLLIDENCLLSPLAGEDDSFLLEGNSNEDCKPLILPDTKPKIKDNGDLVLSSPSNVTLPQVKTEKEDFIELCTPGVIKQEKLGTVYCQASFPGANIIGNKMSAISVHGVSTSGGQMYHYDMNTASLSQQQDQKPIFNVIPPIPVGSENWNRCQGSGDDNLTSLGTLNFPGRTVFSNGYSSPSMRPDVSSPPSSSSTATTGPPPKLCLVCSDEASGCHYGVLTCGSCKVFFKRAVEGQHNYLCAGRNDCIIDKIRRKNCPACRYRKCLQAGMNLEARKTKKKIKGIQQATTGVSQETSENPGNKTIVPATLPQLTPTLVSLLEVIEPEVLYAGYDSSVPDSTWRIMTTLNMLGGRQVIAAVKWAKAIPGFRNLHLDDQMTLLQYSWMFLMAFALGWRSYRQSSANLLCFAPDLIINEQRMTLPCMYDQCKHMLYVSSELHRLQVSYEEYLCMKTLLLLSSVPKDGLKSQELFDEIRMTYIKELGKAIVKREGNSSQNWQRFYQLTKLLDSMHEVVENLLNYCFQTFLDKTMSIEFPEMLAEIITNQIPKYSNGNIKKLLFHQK
DNA dC->dU-editing enzyme APOBEC-3G (Homo sapiens), sequence (Q9HC16 whole entry, looked up): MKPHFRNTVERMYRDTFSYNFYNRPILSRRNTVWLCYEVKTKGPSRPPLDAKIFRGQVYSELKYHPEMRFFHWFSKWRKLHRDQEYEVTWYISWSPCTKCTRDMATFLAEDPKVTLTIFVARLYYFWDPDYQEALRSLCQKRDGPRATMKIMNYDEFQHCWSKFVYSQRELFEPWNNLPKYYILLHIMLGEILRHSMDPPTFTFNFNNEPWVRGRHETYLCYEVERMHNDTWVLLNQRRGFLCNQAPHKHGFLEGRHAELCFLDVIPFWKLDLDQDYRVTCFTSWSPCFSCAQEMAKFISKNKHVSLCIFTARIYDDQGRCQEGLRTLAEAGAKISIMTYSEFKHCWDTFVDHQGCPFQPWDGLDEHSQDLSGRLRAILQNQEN
3',5'-cyclic-AMP phosphodiesterase 4B (Homo sapiens), sequence (Q07343 whole entry, looked up): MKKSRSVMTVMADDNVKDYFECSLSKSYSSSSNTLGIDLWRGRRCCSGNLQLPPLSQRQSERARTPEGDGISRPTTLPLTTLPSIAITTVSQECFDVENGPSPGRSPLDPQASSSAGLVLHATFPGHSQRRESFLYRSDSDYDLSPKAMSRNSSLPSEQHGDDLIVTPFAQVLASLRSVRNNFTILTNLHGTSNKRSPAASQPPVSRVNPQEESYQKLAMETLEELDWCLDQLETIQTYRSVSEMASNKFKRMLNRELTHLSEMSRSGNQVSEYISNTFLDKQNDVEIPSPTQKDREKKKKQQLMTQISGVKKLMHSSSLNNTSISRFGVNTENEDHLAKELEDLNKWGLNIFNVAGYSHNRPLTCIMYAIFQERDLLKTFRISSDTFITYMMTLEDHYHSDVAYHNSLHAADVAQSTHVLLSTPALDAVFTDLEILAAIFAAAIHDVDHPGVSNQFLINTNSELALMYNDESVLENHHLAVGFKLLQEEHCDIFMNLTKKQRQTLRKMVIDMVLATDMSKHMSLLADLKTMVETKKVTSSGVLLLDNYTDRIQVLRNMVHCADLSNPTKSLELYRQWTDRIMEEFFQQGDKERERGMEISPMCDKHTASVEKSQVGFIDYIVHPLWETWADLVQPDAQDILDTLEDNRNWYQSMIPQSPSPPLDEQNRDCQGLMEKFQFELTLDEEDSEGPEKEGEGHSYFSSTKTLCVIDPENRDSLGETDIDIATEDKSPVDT
Cytochrome P450 1A2 (Homo sapiens), sequence (P05177 whole entry, looked up): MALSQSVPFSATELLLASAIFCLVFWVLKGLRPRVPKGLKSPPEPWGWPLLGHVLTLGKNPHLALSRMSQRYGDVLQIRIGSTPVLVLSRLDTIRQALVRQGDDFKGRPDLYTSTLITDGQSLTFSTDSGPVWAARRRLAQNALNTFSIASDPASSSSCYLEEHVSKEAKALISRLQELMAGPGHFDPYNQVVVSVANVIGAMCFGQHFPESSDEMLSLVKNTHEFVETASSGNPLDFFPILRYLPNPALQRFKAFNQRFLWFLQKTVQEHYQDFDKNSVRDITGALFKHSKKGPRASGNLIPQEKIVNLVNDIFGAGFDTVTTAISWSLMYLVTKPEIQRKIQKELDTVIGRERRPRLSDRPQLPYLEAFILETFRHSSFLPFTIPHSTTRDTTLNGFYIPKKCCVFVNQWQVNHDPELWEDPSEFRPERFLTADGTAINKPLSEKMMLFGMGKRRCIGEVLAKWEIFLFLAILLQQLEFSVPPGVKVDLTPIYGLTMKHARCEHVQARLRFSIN
Cytochrome P450 3A4 (Homo sapiens), sequence (P08684 whole entry, looked up): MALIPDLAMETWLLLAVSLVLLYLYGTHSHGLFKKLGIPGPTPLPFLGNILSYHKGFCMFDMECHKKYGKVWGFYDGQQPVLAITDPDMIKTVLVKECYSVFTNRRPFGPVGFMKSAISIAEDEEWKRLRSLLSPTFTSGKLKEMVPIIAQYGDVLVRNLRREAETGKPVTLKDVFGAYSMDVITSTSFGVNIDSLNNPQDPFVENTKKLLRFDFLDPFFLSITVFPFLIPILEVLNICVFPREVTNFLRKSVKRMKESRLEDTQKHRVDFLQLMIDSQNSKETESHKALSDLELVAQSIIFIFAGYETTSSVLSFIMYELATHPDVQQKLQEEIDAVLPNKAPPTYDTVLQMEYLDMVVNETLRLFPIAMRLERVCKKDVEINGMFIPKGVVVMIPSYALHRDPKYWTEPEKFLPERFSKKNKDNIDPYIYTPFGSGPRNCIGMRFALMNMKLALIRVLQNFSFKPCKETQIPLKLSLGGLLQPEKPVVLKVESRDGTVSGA
Ubiquitin carboxyl-terminal hydrolase 1 (Homo sapiens), sequence (O94782 whole entry, looked up): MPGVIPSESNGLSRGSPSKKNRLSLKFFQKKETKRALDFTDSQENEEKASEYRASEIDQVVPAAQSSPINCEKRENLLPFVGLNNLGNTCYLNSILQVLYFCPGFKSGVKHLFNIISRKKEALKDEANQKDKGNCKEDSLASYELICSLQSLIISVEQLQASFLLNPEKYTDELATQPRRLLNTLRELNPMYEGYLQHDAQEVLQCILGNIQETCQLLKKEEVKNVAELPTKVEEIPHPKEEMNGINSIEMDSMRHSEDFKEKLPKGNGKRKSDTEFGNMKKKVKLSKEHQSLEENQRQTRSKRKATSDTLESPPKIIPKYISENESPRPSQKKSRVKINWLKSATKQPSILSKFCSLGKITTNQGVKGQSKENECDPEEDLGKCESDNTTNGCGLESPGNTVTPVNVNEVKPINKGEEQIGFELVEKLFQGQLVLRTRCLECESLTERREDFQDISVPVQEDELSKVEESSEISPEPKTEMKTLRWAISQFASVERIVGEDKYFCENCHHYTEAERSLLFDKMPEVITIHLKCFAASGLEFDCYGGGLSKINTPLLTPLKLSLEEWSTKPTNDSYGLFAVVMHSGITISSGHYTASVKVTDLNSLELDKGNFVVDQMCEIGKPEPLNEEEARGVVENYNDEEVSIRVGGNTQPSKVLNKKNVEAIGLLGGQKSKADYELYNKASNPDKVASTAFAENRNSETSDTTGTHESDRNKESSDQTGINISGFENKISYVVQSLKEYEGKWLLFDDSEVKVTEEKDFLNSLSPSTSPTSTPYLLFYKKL
Pyruvate kinase (Leishmania mexicana), sequence (Q27686 2-499 E452W): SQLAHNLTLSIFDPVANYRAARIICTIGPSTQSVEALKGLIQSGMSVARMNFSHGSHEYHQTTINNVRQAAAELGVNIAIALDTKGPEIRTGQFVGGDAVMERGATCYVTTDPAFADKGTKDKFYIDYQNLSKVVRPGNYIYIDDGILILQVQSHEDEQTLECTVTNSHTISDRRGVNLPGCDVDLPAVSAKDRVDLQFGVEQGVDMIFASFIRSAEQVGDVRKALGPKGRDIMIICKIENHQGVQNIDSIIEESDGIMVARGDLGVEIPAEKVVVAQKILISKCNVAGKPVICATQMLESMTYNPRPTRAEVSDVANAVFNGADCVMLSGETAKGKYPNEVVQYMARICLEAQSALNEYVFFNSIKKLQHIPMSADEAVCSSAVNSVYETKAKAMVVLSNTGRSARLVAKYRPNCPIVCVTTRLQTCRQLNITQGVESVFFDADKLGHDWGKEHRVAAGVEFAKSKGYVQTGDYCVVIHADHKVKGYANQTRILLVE
Pyruvate kinase PKM (Homo sapiens), sequence (P14618 whole entry, looked up): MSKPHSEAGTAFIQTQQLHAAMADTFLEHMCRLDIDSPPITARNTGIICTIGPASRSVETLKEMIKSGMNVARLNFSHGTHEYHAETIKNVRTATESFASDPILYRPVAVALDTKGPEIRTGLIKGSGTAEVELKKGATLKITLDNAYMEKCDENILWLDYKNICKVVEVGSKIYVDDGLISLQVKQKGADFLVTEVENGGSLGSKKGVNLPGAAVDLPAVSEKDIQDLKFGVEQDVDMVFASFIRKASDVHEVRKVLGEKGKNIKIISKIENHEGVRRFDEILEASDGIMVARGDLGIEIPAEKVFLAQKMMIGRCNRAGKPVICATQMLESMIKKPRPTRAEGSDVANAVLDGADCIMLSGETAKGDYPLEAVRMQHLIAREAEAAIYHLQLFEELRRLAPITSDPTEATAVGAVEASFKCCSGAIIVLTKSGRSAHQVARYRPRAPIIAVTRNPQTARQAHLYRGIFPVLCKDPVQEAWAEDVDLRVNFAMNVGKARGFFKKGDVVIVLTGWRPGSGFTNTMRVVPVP

`CC(=O)O[C@H]1C[C@H]2CC[C@@H]3[C@H]4C[C@@H]([N+]5(C)CCCCC5)[C@@H](OC(C)=O)[C@]4(C)CC[C@@H]3[C@@]2(C)C[C@@H]1[N+]1(C)CCCCC1`: the Potency in assay [1] and in [2] was > 46 µM (inactive) in each case. Moreover, the Potency result in assay [3], in assay [4], in [6], in assay [7] and in assay [8] was “inactive” throughout. In addition, the activity change, negative = inhibition in assay [5] is -5.08% (inactive). Moreover, the max response in [5] (setting [16]) was -19.7%; in [5] (setting [17]), -24.4%.
Turning to `N[C@@H](CCCP(=O)(O)O)C(=O)O`, the Potency in assay [1] and in [2] was > 46 µM (inactive) throughout. Moreover, the Potency result in assay [3], in assay [4], in [6], in assay [7] and in [8] was “inactive” throughout. The activity change, negative = inhibition in assay [5] was -1.39% (inactive). Moreover, the figures for the max response in assay [5] (setting [16]) and in assay [5] (setting [17]) were 15.6% and 17.3%, respectively.
Turning to `N[C@@H](C(=O)O)[C@H](CC(=O)O)c1ccc(Cl)cc1`, the Potency entry in assay [9], in assay [4], in assay [7] and in assay [8] was “inactive” each time. Further, the Potency in assay [2] was > 46 µM (inactive); in [10], 2.51 µM (active). Moreover, the activity change, negative = inhibition in [5] is -4.76% (inactive). Also, the max response in [5] (setting [16]) is -14.9%; in assay [5] (setting [17]), -17.6%.
As to `NC1(C(=O)O)C[C@@H](C(=O)O)[C@H](C(=O)O)C1`, the Potency in [1] and in assay [2] was > 46 µM (inactive) each time. The Potency entry in [3], in assay [4], in assay [11], in [6], in assay [7] and in [8] was “inactive” each time. The activity change, negative = inhibition in assay [5] is 7.04% (inactive) and 6.44% (inactive). In addition, the max response in assay [5] (setting [16]) is 8.99% and 4.7%; in assay [5] (setting [17]) it was 18.3% and 11.3%.
As to `CSc1nc(N)c2ncn([C@H]3O[C@H](COP(=O)(O)OP(=O)(O)O)[C@@H](O)[C@@H]3O)c2n1`, the Potency in assay [1] and in assay [2] was > 46 µM (inactive) throughout. The Potency entry in assay [3], in assay [11], in [6], in assay [7] and in assay [8] was “inactive” each time. For the same compound, in [5], the activity change, negative = inhibition was 8.63% (inactive). In addition, the max response amounted to 13.1% in [5] (setting [16]) and 26.1% in assay [5] (setting [17]).
As to `CC(C)[C@H](CO)Nc1nc(Nc2cc(N)cc(Cl)c2)c2ncn(C(C)C)c2n1`, the Potency in assay [9] is 0.501 µM (active); in [1], > 46 µM (inactive); in assay [2] it was > 46 µM (inactive). Further, the Potency result in assay [3], in [6], in assay [7] and in assay [8] was “inactive” each time.
As for `COc1ccc2[nH]c(-c3ccccc3)c(CCNC(C)=O)c2c1`, the Potency is 1.26 µM (active) in assay [9], > 46 µM (inactive) in [1] and > 46 µM (inactive) in [2]. The Potency entry in assay [3], in assay [4], in [12], in assay [6], in assay [7] and in assay [8] was “inactive” each time.
On to `CC(C)(C)c1ccc(S(=O)(=O)/C=C\C#N)cc1`, for which the Potency is > 46 µM (inactive) in [1], > 46 µM (inactive) in assay [2] and 31.6 µM (active) in assay [5]. Also, the Potency result in assay [4], in [12], in [13], in assay [6], in assay [7] and in assay [8] was “inactive” each time. For the same compound, the compound was classed as inactive in assay [14] and in assay [15]. Further, the max response in assay [5] (setting [16]) was 5.78%; in assay [5] (setting [17]), -82.4%.
